# Reference: PubChem BioAssay
# Experiment: Plasmodium falciparum growth inhibition, primary screen, strain 3D7, DAPI fluorescence, 100 nL (AID 1184);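 also: parasites grown inside human red blood cells in medium with human serum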
# Settings: P. falciparum 3D7 growth, 3 d, higher = more signal
row,SMILES,z-score
1,CCCNC(=O)OC[C@H]1O[C@H](CCON=C[C@@H](OC)[C@H](C)C=CCC(=O)OC)C=C[C@@H]1Oc1ccc(OC)cc1,0.232
2,O=C1[C@H]2[C@H]3[C@H](O)[C@H](O)CC(=NO[C@@H]4O[C@H](CO)[C@@H](O)[C@H](O)[C@H]4O)[C@@H]3CC[C@H]2C(=O)N1c1ccc(F)cc1F,0.531
3,CCc1cc2c(nc1CC)CCN(CCC(C)=NOC[C@@H](O)COCc1ccco1)C2,0.15
4,c1ccc(C2NCCc3c2[nH]c2ccccc32)cc1 (stereo unspecified),-0.811
5,COC(=O)CC=C[C@H](C)[C@@H](OCc1ccccc1Br)C(C)C,-0.0811
6,COC(=O)[C@H](C)NC(=O)CCC1CC(OC(=O)NCCc2ccc(F)cc2)CC2(CCCC(COC(=O)NCC(c3ccccc3)c3ccccc3)O2)O1 (stereo partly specified),-1.32
7,CCOC(=O)NN=C1C[C@@H](O)[C@@H](O)[C@@H]2[C@@H]3C(=O)N(C[C@@H]4CCCO4)C(=O)[C@@H]3CC[C@@H]12,0.839
8,CO[C@@H]1COC(=O)CC=C[C@@H](C)[C@@H]2C=C[C@H](O)[C@@H](COC(=O)[C@H](C)NC(=O)CC=C[C@H]1C)O2,-0.117
9,CC(C)[C@@H](OCc1ccccc1)[C@H](C)C=NO[C@H](C)c1cn([C@H](CO)Cc2ccccc2)nn1,0.325
10,CC(C)=CCCC(C)=CCON=C1[C@H]2CCn3c(=O)n(Cc4cc5c(cc4Cl)OCO5)c(=O)n3[C@H]2[C@H](O)[C@@H]2O[C@H]12,-1.17
11,O=C1[C@H]2[C@H]3[C@H](O)[C@H](O)CC(=NO[C@@H]4O[C@H](CO)[C@@H](O)[C@H](O)[C@H]4O)[C@H]3CC[C@H]2C(=O)N1C1CCCCC1,0.418
